Shown is part of a subset that was picked to be rich in hits.
TbPYK inhibitor – inhibitors of Trypanosoma brucei pyruvate kinase. AID 624173. TbPYK enzyme, Kinase-Glo Plus ATP luminescence, 45 min. Potency, µM (top dose mostly 76.8 µM), for inactives: top-dose activity, negative = inhibition, usual class: inhibitors. 0.12% of 410,000 active; note: potency is the fitted concentration of half-maximal effect; % is set by controls: 0 for no effect and ±100 for the full control effect; nearly all actives have a fitted effect of over 50% in size
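Activity of T. brucei pyruvate kinase was followed by Kinase-Glo Plus luminescence after the enzyme reacted 45 min at room temperature with 130 uM ADP (final) and substrate. Test compounds were added before ADP at multiple concentrations.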
Shiga inhibitor – inhibitors of Shiga toxin in Vero cells | 9.2% of 290,000 active | AID 2315 | inhibition, % at 38.7 µM | Vero cells, Shiga toxin protein synthesis inhibition reporter; in the data active = inhibition mostly above about 28%, no sharp cut-off; inactive = mostly below about 43%; note: 0% is about no effect
LmPK inhibitor – LmPK (Leishmania mexicana) enzyme inhibition; purified LmPK, Kinase-Glo ATP luminescence, 1 h; Q27686; Potency, µM (titrated, usually from 57.5 µM), for the others: at the top dose activity change, negative = inhibition, hits mostly inhibitors; 0.37% of 290,000 active; note: potency is the fitted concentration of half-maximal effect; % is set by controls: 0 for no effect and ±100 for the full control effect
Target sequence (Q27686 whole entry, looked up): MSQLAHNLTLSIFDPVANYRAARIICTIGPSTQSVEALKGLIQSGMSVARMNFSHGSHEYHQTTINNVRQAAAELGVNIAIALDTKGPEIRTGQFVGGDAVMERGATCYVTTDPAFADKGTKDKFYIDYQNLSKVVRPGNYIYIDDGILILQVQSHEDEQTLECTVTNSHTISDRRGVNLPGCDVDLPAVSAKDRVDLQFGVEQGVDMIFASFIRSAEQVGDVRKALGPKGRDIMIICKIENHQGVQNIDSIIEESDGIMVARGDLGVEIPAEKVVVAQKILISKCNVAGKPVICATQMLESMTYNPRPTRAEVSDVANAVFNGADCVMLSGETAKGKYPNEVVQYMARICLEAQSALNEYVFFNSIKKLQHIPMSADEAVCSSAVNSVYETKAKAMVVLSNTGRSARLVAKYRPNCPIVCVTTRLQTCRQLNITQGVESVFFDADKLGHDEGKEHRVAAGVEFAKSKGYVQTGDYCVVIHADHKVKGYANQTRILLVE
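Screened at intermediate enzyme activity to detect both inhibitors and activators: LmPK at 0.1 nM, with a 0.5 nM enzyme column as activation reference. PEP 0.5 mM, ADP 0.1 mM; ATP detected by luminescence after 1 h.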
FBPA Giardia inh – blocks Giardia fructose-bisphosphate aldolase activity | Potency, µM (titrated, usually from 59.6 µM), for the others: top-dose activity, negative = inhibition, actives largely listed as inhibitors | purified Giardia FBPA | 0.71% of 290,000 active | A8B2U2; note: potency is the fitted concentration of half-maximal effect; % is set by controls: 0 for no effect and ±100 for the full control effect; nearly all actives have a fitted effect of over 55% in size
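Giardia FBPA (40 nM reagent) was preincubated 10 min at RT with compound (up to 57.5 uM final), then substrate plus GAPDH/TPI/NAD/arsenate coupling system with diaphorase/resazurin was added; resorufin fluorescence (525/598 nm) was read after 20 min.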
Sm TGR block – S. mansoni TGR enzyme inhibition; Q962Y6; purified TGR, DTNB reduction, TNB absorbance 405 nm; Potency, µM (highest dose often 114 µM), for inactives: at the top dose activity change, negative = inhibition, usual class: inhibitors; 3% of 360,000 active; note: potency is the fitted concentration of half-maximal effect; % is set by controls: 0 for no effect and ±100 for the full control effect; nearly all actives have a fitted effect of over 60% in size
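Kinetic colorimetric format: TGR-catalysed, NADPH-driven DTNB reduction monitored via TNB absorbance. Enzyme dispensed at 20 nM; compound exposure 15 min at room temperature before reaction start.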
CHX counter – affects cycloheximide protein synthesis inhibition readout, counter-screen; AID 2314; cell reporter, cycloheximide protein synthesis inhibition counterscreen; 12% of 300,000 active; max response, %; in the data active = max response mostly above about 13%, no sharp cut-off; inactive = mostly below about 14%; note: read at 38.3 µM for the half of the compounds with a filed dose; 0% is about no effect
An asterisk follows results filed as active; ? = inconclusive; / = not tested or not shown; + = active, no number; [ ] = remark or other dose. Unless noted, calls come from the whole dose curve; as a rule, active = well fitted curve in the direction sought with a large enough effect; inconclusive = small, poorly fitted or top-dose-only effect, or another doubt; inactive = no such curve, though single readings can be large; an effect the other way counts as inactive or inconclusive.

SMILES	TbPYK inhibitor	Shiga inhibitor	LmPK inhibitor	FBPA Giardia inh	Sm TGR block	CHX counter
C/C(=N/NC(=O)C(=O)N/N=C(/C)c1ccccc1)c1ccccc1	/	14	6%	0%	-1%	8
N#Cc1c(NC(=O)CSc2ncc(-c3ccccc3)n2CC2CCCO2)sc2c1CCCC2 (stereo not drawn)	-6%	-19	0%	-1%	3%	-1
O=C(c1ccc([N+](=O)[O-])cc1)n1nc(-c2ccccc2)nc1NCc1ccc(F)cc1	0%	37*	-2%	0%	0%	17*
Cc1cc(NC(=O)NCc2ccco2)ccc1NC(=O)NCc1ccco1	4%	/	/	/	/	/
N#Cc1c(/N=C/N2CCOCC2)sc2c1CCCCC2	-1%	107*	-16%	-3%	-10%	24
O=C(CCC1N=C2c3ccccc3N=C(SCc3ccc(Cl)cc3)N2C1=O)NCc1ccco1 (stereo not drawn)	3%	44	3%	2%	?	18
Cc1cccc(OCC(=O)Nc2ccccc2N2CCCCC2)c1	2%	-8	-1%	-8%	9%	-3
O=C(NCc1ccc2c(c1)OCO2)NC1CCCCC1	4%	31	0%	2%	1%	-1
Cc1ccccc1C(=O)NNC(=O)c1ccc(Br)cc1	4%	84*	5%	-3%	?	42*
Cc1ccc2ccc3c(c2n1)NS(=O)(=O)c1ccc(C(F)(F)F)cc1-3	/	-4	/	/	/	-4
COc1ccc(NC(=O)Nc2nnc(-c3ccncc3)s2)cc1	-1%	26	-4%	-9%	-1%	19
O=C1CC(SCc2nc3ccccc3[nH]2)C(=O)N1c1ccc(F)cc1 (stereo not drawn)	3%	18	6%	-16%	45µM*	5
CCCc1c(C)[nH]c2nc3ccccc3n2c1=O	-16%	12	1%	-10%	?	11
S=c1[nH]c(-c2ccccc2)cn1-c1ccccc1	?	21	?	18%	12%	16
C=C(C)COc1ccc2c(C)c(CCC(=O)NC3CC3)c(=O)oc2c1	11%	19	-2%	6%	-11%	22*
C/C(=N\NC(=O)c1ccccc1O)c1ccc(Br)s1	-2%	54*	-3%	-15%	1%	64*
Cc1cc(NC(=O)Nc2ccc(Cl)cc2)no1	-11%	/	0%	8%	17%	27*
C=CCc1cccc2cc(NC(C)=O)c(=O)oc12	0%	-11	4%	-3%	-5%	-2
CCCOc1ccc(-c2cccc(NS(=O)(=O)c3cc(OC)ccc3OC)c2)nn1	-4%	/	/	/	-5%	/
Cc1cccc(C)c1NC(=O)CSCc1cnn(-c2ccccc2)c1-n1cccc1	0%	/	/	/	-10%	/
O=S(=O)(NC(CO)Cc1ccccc1)c1ccc(Br)cc1F (stereo not drawn)	-4%	/	/	/	/	/
O=C(CSc1nnc(NC(=O)c2cccc(F)c2)s1)NCc1ccco1	1%	20	-5%	/	-15%	4
CCSc1ccccc1-c1nc(-c2ccncc2)no1	-4%	35	2%	4%	4%	26*
O=C(c1ccc(Br)o1)N1CCN=C1SCc1cccnc1	-1%	7	10%	4%	-30%	-3
CCOC(=O)C(Cc1c[nH]c2ccccc12)NC(=O)c1ccccc1Br (stereo not drawn)	3%	53*	-4%	2%	-37%	37*
SMILES	TbPYK inhibitor	Shiga inhibitor	LmPK inhibitor	FBPA Giardia inh	Sm TGR block	CHX counter
COc1cccc(C(=O)O/N=C(\N)c2ccccn2)c1OC	?	-6	-20%	14%	0%	10
Cc1nnc(SCc2ccccc2Cl)c2cc3occc3n12	-4%	/	/	/	11%	/
COc1ccc(CNC(=O)CCCN2C(=O)CSc3c2c(C)nn3-c2ccccc2)cc1	-6%	/	/	/	6%	/
Fc1ccc(N/N=C(/c2ccccc2)c2ccccn2)cc1	-11%	13	3%	-21%	3%	30*
CCOc1cccc(Oc2ccc(C(F)(F)F)cn2)c1	-7%	-3	-7%	-3%	-12%	-2
COc1ccc(C2CC(=O)N(CC(=O)NCC3CCCO3)c3ccccc3S2)cc1 (stereo not drawn)	4%	72	6%	4%	-10%	34*
CSc1ncc(Cl)c(C(=O)Nc2nnc(SC/C=C/c3ccccc3)s2)n1	-8%	-1	1%	?	41%	0
CCn1c(=O)c([N+](=O)[O-])c(Cl)c2ccccc21	-11%	-13	0%	-3%	0.79µM*	8
CCNC(=S)N/N=C/c1cn(Cc2ccccc2F)c2ccccc12	-1%	24	7%	4%	4%	17*
CS(=O)(=O)N1CCC2(CCN(C(c3ccccc3)c3ccccc3)CC2)CC1	-4%	/	/	4%	/	/
COc1c(OC(C)=O)ccc(/C=C/c2ccc3ccccc3n2)c1[N+](=O)[O-]	2%	99*	-5%	6%	0%	29*
COc1ccc(-c2ccc3c(N)c(C(=O)Nc4ccc(C)cc4C)sc3n2)cc1OC	-10%	/	/	/	0%	/
Cc1cccc(N2C(=O)/C(=C/c3ccc(N4CCN(C)CC4)o3)C(=O)NC2=S)c1C	-19%	-7	-8%	-22%	-25%	8
CNc1cnn(-c2ccc(C)cc2)c(=O)c1Sc1ccc(C)cc1	4%	-5	2%	2%	0%	-5
COc1cccc(OC)c1C(=O)N1CCN(C(=O)c2ccc(-c3ccccc3)cc2)CC1	2%	-4	3%	-1%	4%	5
COc1ccc(NC(=O)Nc2cc(C)ccc2OC)cc1	1%	0	-3%	0%	-4%	24*
Cc1ccc(N2C(=O)NC(=O)/C(=C\c3cnc(-c4ccccc4)nc3)C2=O)cc1	-4%	-4	9%	-9%	1.6µM*	16
Fc1cccc(Cl)c1CSc1nnc(CNc2ccccc2)o1	-2%	20	6%	-5%	-4%	17*
CC(C)(C)c1ccc(NC(=O)CN2C(=O)NC(C)(C3CC3)C2=O)cc1 (stereo not drawn)	2%	/	/	/	-2%	/
Nc1c(-c2ccccc2)cnn1-c1cccc(C(F)(F)F)c1	-5%	83*	6%	0%	9%	68*
O=C(Nc1ccn(Cc2ccccc2)n1)c1ccc2c(c1)OCO2	2%	42*	-4%	-6%	9%	24*
CCn1nccc1C(=O)Nc1ccc(C)c(C)c1	1%	62*	-22%	-1%	70%	34*
O=C(NCc1ccco1)c1cc(-c2ccc3c(c2)OCO3)on1	4%	109*	0%	6%	2%	42*
COc1ccc(NC2=Nc3ccccc3CC2)cc1	-9%	86	0%	3%	6%	23*
CC(C)(C)CN1CCN(CC#Cc2ccccc2)CC1CCO (stereo not drawn)	1%	34	-3%	-12%	-35%	17*
CCCCN(C(=O)C1CCCC1)c1c(N)n(CC(C)C)c(=O)[nH]c1=O	-2%	/	/	/	32µM*	/
COc1cc2c(C#N)c(N3CCc4ccccc4C3)nc(N)c2c(N)n1	-1%	20	1%	1.8µM*	-14%	13

Assay outcomes deposited in PubChem by National Center for Advancing Translational Sciences (NCATS).
